Screens deposited in PubChem BioAssay by several laboratories.
PrPC surface inh – inhibitors of human cell surface prion protein PrPC. P04156. TR-FRET read-out. inhibition, % at 13.8 µM. actives 0.43% (n = 370,000). AID 720596; in the data active = inhibition above about 24%; also: 0% = median of the test wells and 100% = reference compound wells
PfHsp40 yeast – rescue of PfHsp40-mediated yeast toxicity; growth rescue, % at 12.5 µM; AID 504582; S. cerevisiae expressing PfHsp40, growth rescue, ATP luminescence; actives 0.68% (n = 340,000); in the data active = growth rescue above about 28%, passing the limit was not always enough;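 also: yeast W303a lacking pdr1 and pdr3 grown in galactose medium; growth measured after three days at 30 °C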
BJeLR viability – kills HRASV12-expressing BJeLR cells; inhibition, % (no concentration beside the values); BJeLR (HRASV12) viability, CellTiter-Glo ATP luminescence, 48 h; actives 0.17% (n = 300,000); in the data active = inhibition above about 50%
PrP UTR inh – suppresses PrP 5' UTR mRNA reporter expression | cell-based PrP 5' UTR mRNA reporter, plate reader | inhibition, % (test concentration not listed) | actives 0.35% (n = 340,000); in the data active = inhibition above about 52%; also: 0 = median of the neutral control wells
MazEF act – MazEF (E. coli) toxin RNase activation; P0AE70; FAM/BHQ RNA-DNA oligo cleavage fluorescence, 5 h; activation, % at 20 µM; actives 0.32% (n = 350,000); in the data active = activation above about 50%
Target sequence (P0AE70 whole entry, looked up): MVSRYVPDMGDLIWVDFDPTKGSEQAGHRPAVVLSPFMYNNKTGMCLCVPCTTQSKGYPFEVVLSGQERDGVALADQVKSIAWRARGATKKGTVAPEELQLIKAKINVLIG
DUSP3 inh – blocks human VHR1 dual specificity phosphatase | P51452 | recombinant VHR phosphatase, pNPP absorbance | inhibition, % at 13.3 µM | actives 0.52% (n = 290,000) | AID 1654; in the data active = inhibition above about 50%
Target sequence (P51452 whole entry, looked up): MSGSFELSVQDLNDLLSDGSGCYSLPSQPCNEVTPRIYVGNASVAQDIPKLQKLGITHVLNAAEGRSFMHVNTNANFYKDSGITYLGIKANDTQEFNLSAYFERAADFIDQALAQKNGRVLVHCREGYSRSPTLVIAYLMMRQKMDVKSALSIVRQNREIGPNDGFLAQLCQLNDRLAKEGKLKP
The depositor's hits bear a star; u = inconclusive; x = no result shown; + = active, no number. This is a sample that favours compounds with a hit; in the whole collection about 2.1% have one here.

SMILES	PrPC surface inh	PfHsp40 yeast	BJeLR viability	PrP UTR inh	MazEF act	DUSP3 inh
O=C(C(=O)c1cc(Br)ccc1O)c1cc(Br)ccc1O	6	112*	x	-25	-11	x
OC(Cc1cccc(Br)c1)c1ncc(-c2ccccc2C(F)(F)F)[nH]1 (stereo not drawn)	6	x	x	x	x	x
C[C@H](CO)N1C[C@H](C)[C@@H](CN(C)C(=O)Nc2ccccc2)Oc2ccc(NC(=O)Nc3ccc(C(F)(F)F)cc3)cc2C1=O	-7	-1	x	-22	7	x
O=C(CSc1ccc(-c2ccccn2)nn1)NCc1ccc(F)cc1	-1	248*	14	-16	6	29
CC(C)[C@@H]1NC(=O)[C@H]2C[C@@]3(C)c4ccccc4N[C@H]3N2C1=O	-6	x	x	x	x	x
Cc1cc(C)c2c(c1)-c1cc(C)nn1C(c1ccc3c(c1)OCO3)N2 (stereo not drawn)	-2	0	0	-8	-3	56*
CCCc1nc2c([nH]1)c(=O)n(C)c(=O)n2C	-4	1	4	-21	-3	60*
O=C(Oc1ccc(N(C(=O)c2ccncc2)S(=O)(=O)c2ccc(F)cc2)cc1)c1ccncc1	8	5	1	-10	-6	11
COc1ccc(C(=O)COC(=O)CN2C(=O)C3C4CCC(C4)C3C2=O)cc1 (stereo not drawn)	10	0	-3	-12	5	8
CC1CN(C(=O)CCC(=O)NCCCN2C(C)CCCC2C)c2ccccc2O1 (stereo not drawn)	-2	-2	3	-9	13	53*
CCOC(=O)C1C(C(=O)OCC)C(C)(C)C1N(C)C (stereo not drawn)	3	x	x	x	10	x
Nc1ccc(C(=O)N/N=C/c2ccc(N3CCOCC3)s2)cc1	-13	-1	x	-23	-5	x
FC(F)(F)c1cccc(Sc2cc(C(F)(F)F)nc(-c3ccccn3)n2)c1	-4	-2	-2	-3	2	37
C=CC[C@@H](CC/C=C/C=C/CC/C=C\[C@@H]1CSC([C@@H]2C[C@@H]2C)=N1)OC	x	3	x	56*	3	x
COCCCNC(=O)C[C@H]1C[C@@]2(C(=O)OC)C(=C[C@H](C(C)C)O[C@@H]2C2CC2)N(CCC2=CCCCC2)C1=O	0	x	x	x	x	x
CCC(C)NC(=O)c1cccc(OCc2c(C)noc2C)c1 (stereo not drawn)	-1	1	1	-11	11	-7
CCCCCCCCCCSc1n[nH]c(N)n1	8	303*	-4	-23	-5	-5
CCN1C(=S)SC(=O)C1=C1C=C(C)OC(C)=C1	-5	-1	1	-51	+	-9
N#CCSc1nc(-c2ccccc2)cs1	1	36*	4	-30	6	20
COc1cccc(CSc2nc3ccccc3cc2C=O)c1	0	1	58*	-2	-11	-1
O=S1(=O)N=C(Nc2ccc(S(=O)(=O)N3CCCCC3)cc2)c2ccccc21	6	-1	8	0	-1	53*
CCOC(=O)N1CCN(S(=O)(=O)c2ccc(C(=O)NNc3nc4ccc(Cl)cc4s3)cc2)CC1	x	274*	18	-18	5	4
O=C(NCC(c1cccs1)N1CCOCC1)c1ccccc1NS(=O)(=O)c1ccc(Cl)c([N+](=O)[O-])c1 (stereo not drawn)	-5	5	4	-5	3	30
Cc1cc(C(=O)NN=Cc2ccccc2C(=O)O)n[nH]1	-4	x	x	x	x	x
Cc1ccc(-n2c(CNCc3ccc(F)cc3)nc3ccccc3c2=O)cc1	0	55*	2	0	-15	19
SMILES	PrPC surface inh	PfHsp40 yeast	BJeLR viability	PrP UTR inh	MazEF act	DUSP3 inh
O=C(Nc1ccncc1)C1COc2ccccc2O1 (stereo not drawn)	-1	0	6	-24	-14	-4
COC(=O)C1=C(C)N(CCCC(=O)O)C(=O)NC1c1cc2c(cc1[N+](=O)[O-])OCO2 (stereo not drawn)	-7	-1	-8	-25	-19	9
CCOc1ccc(CNS(=O)(=O)c2cccs2)cc1OCC	6	1	5	-42	-5	14
CC1=CC(C)(C)N(S(=O)(=O)c2ccc(F)cc2)c2ccccc21	0	1	-1	-24	-8	19
CCOC(=O)Cc1csc(N/N=C\c2ccccc2OC)n1	-4	6	-4	-1	10	-4
c1ccc(-c2nc(NCc3cccnc3)c3oc4ccccc4c3n2)cc1	2	48*	0	-12	0	7
CCn1c(SCC(=O)Nc2oc(-c3ccccc3)c(-c3ccccc3)c2C#N)nnc1-c1ccco1	-3	-2	-3	-8	-2	-7
O=S1(=O)c2ccc(Br)cc2OC[C@@H](c2ccccc2)N1Cc1cn(Cc2ccccc2)nn1	8	x	x	x	x	x
CCCCOc1ccc(OCCCC)c2c1NC1(N2)C(=O)N(C(C)=O)c2ccccc21	-6	1	5	-6	105*	-1
CC#CCN(Cc1ccco1)C(=O)c1ccc(OC2CCN(Cc3ccccn3)CC2)cc1	-2	-1	-8	-5	0	5
O=C(NC(=S)N1CCN(c2ccc([N+](=O)[O-])cc2)CC1)c1ccco1	-11	2	3	-1	2	53*
CC1CCCC(NC(=O)CCNC(=O)c2ccc(Br)cc2)C1C (stereo not drawn)	-3	0	2	-30	1	x
N#C[C@@H]1N[C@H](CO)[C@@H]1c1ccccc1	-6	x	x	x	x	x
CCCCCCCCCC[n+]1cccc2c3ccccc3ccc21	24	133*	60*	-17	-9	21
CC(=O)OCC(=O)[C@H]1CC[C@H]2[C@@H]3CCC4=CC(=O)CC[C@]4(C)[C@H]3CC[C@]12C	-2	u	-7	-14	9	-11
CCOC(=O)c1cc(OCC)c2c(ccc3ccccc32)n1	-7	x	x	x	6	x
Cn1c(CNc2ccc(Cl)cc2)nnc1SCc1ccccc1	7	143*	-4	-1	-5	29
Nc1cccc(C(=O)OCC(=O)NC2CCCc3ccccc32)c1 (stereo not drawn)	9	-2	1	-11	10	17
CCN1C(=O)CC(N2CCN(c3ccc(C(=O)c4ccccc4)cc3)CC2)C1=O (stereo not drawn)	-5	3	-2	-38	-7	57*
Cc1ccc(CSc2nnc(C(F)(F)F)n2Cc2ccc(F)cc2)cc1	x	38*	1	-16	-11	33
Cc1[nH]n(-c2ccccc2)c(=O)c1/C=N/N1C(=O)c2ccc3c4c(ccc(c24)C1=O)CC3	-18	-1	-2	-33	-7	51*
CN1C(=O)C(C)(C)c2cc(S(=O)(=O)NCc3ccc(C(=O)NCc4ccco4)cc3)ccc21	0	0	2	-12	140*	10
CCC(NC(=O)CC[C@H]1O[C@@H](n2cc(C)c(=O)[nH]c2=O)C[C@@H]1O)c1ccccc1 (stereo partly drawn)	4	-1	x	-8	4	x
CC1(C(=O)Nc2ccc3c(c2)OCCO3)CN(S(C)(=O)=O)CC(=O)N1Cc1cccs1 (stereo not drawn)	3	x	x	x	x	x
CC(=O)Nc1cccc(N2C(=O)CC(N3CCC(C(=O)N4CCCCC4)CC3)C2=O)c1 (stereo not drawn)	1	-2	-3	-12	1	16
CCOC(=O)N1CCN(C(=O)CCCN2C(=O)CSc3nc(C)cc(C)c32)CC1	-2	-1	7	-19	4	51*
